EPAC1 ag: EPAC1 (human) agonism; AID 720707; Potency, µM (highest dose often 154 µM), hits mostly activators; O95398; 360,000 tested, 0.073% active; EPAC1 agonist qHTS, biochemical assay; response scale: 100% = response to 6.5 mM cAMP; note: nearly all actives have a fitted effect of over 60% in size
Target sequence (O95398 whole entry, looked up): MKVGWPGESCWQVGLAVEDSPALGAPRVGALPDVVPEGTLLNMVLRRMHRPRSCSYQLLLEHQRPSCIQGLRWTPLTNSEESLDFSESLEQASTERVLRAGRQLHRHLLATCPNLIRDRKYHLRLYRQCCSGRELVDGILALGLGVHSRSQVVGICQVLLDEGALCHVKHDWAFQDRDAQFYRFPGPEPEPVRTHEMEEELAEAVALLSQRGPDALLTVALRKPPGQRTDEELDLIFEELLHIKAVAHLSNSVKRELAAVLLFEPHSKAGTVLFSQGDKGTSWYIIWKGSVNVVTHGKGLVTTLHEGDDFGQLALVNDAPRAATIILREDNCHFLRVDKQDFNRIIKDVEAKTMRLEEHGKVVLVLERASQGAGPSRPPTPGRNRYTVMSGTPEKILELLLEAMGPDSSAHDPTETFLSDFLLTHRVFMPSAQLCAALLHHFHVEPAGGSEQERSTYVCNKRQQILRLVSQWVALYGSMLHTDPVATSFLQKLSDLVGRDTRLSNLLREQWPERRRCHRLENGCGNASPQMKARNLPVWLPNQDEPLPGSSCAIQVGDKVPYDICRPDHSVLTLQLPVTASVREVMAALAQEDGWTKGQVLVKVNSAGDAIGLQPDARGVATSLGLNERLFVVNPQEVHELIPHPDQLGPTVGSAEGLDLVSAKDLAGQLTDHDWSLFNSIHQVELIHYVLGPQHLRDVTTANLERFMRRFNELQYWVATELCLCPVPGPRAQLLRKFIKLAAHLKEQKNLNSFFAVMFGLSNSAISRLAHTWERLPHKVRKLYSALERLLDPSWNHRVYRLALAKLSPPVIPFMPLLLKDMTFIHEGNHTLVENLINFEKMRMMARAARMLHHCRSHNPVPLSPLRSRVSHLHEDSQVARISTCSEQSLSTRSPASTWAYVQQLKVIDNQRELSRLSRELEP
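Normalized to 6.5 mM cAMP, activity reflects EPAC1-catalysed release of BODIPY-GDP from Rap1B, followed kinetically over 30 min at 480 nm excitation, 540 nm emission. Reaction contained 100 nM EPAC1, 250 nM Rap1B-BODIPY-GDP, 50 uM GDP.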
EPAC2 antag: antagonists of human EPAC2. Q8WZA2. EPAC2 GEF exchange of Rap1B-BODIPY-GDP, fluorescence. 360,000 tested, 0.18% active. Potency, µM (titrated, usually from 114 µM), most hits filed as inhibitors; note: nearly all actives have a fitted effect of over 45% in size
KCNH2 WT inh: blocks the wildtype human KCNH2 potassium channel; Q12809; U2OS, BacMam KCNH2, thallium flux FluxOr; stronger effect = lower value; activity change, % at 1.84 µM; 340,000 tested, 0.37% active;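 active = maximum activity change below -70%; inconclusive = maximum activity change between -70% and -50%; inactive = maximum activity change above -50%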
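U2OS cells transduced with wild-type KCNH2 virus are loaded with FluxOr dye for 45 min, and thallium flux is measured in kinetic reads before and after stimulation buffer. Rate constants are normalized to DMSO controls.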
EPAC1 antagonist: blocks human EPAC1 exchange factor; O95398; EPAC1 GEF assay, Rap1b-BODIPY-GDP exchange fluorescence; Potency, µM (highest dose often 115 µM), actives largely listed as inhibitors; 360,000 tested, 0.14% active; note: nearly all actives have a fitted effect of over 50% in size
KCNH2 3.1 block: blocks the human KCNH2 3.1 channel isoform | U2OS KCNH2 3.1, thallium flux FluxOr; stronger effect = lower value | activity change, % (tested at about 1.8 µM) | 340,000 tested, 0.95% active | AID 720553;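 active = maximum activity change below -70%; inconclusive = maximum activity change from -70% to -50%; inactive = maximum activity change above -50%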;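 note: thallium influx rate constant from kinetic fluorescence after stimulation buffer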
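FluxOr-based Tl+ influx in U2OS cells transduced with KCNH2 3.1 virus; rate constants normalized to DMSO controls.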
EPAC2 agonist: agonists of human EPAC2 (RAPGEF4); 360,000 tested, 0.079% active; AID 720711; EPAC2 activation, biochemical qHTS; response scale: 100% = 6.5 mM cAMP response; Potency, µM (series often up to 154 µM), usual class: activators; note: nearly all actives have a fitted effect of over 50% in size
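Each well held 100 nM EPAC2, 250 nM RAP1B-BODIPY-GDP and 50 uM GDP. Fluorescence, read at 5-min intervals to 30 min, was referenced to a 6.5 mM cAMP positive control.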
Large screens that a line does not name were inactive; ! = a repeat was not active. Hits are enriched below; roughly 1.4% of the tested compounds scored in any of these assays. Unless noted, calls come from the whole dose curve; as a rule, active = well fitted curve in the direction sought with a large enough effect; inconclusive = small, poorly fitted or top-dose-only effect, or another doubt; inactive = no such curve, though single readings can be large; an effect the other way counts as inactive or inconclusive.

CC(C)c1ccccc1NC(=O)COC(=O)C1(C)CC1(Cl)Cl (stereo not given)	none
O=C(NCC(c1ccco1)N1CCc2ccccc2C1)c1ccc(Cl)c([N+](=O)[O-])c1 (stereo not given)	none
COc1ccc(N2CCN(C(=O)c3ccc(CNS(=O)(=O)c4ccc(C)cc4)cc3)CC2)cc1	EPAC1 antagonist inconclusive
Cc1ccc(C(=O)Nc2nc(C)c(C(=O)N(C)C)s2)o1	none
O=C(O)c1cccc2c1C(=O)c1ccccc1-2	none
C=CCc1cc(OC)ccc1OCC(O)CN1CCN(c2ccc(OC)cc2)CC1 (stereo not given)	KCNH2 3.1 block -82!
O=C(N/N=C/c1cccc([N+](=O)[O-])c1)c1cnccn1	none
O=S(=O)(Nc1ncn[nH]1)c1ccc(Cl)cc1	KCNH2 3.1 block -85.0
COc1ccccc1N(C)S(=O)(=O)c1ccc(C(=O)OCC(=O)Nc2cc(C)on2)cc1	none (no result: KCNH2 WT inh)
Cc1nnc(Sc2cc(NCCCO)c([N+](=O)[O-])c3nonc23)s1	EPAC1 antagonist 40µM
COc1ccccc1N1CCN(CCNC(=O)Nc2cccc(C)c2C)CC1	KCNH2 WT inh -124.0
NC(=O)COC(=O)CC(c1ccccc1)c1ccccc1	KCNH2 3.1 block -94.1
COc1ccc(CCNC(=O)CC2(CC3=NS(=O)(=O)c4ccccc4N3)CCCC2)cc1OC	none
CC1=C/C(=N\NC(=S)Nc2cccnc2)CC(C)(C)C1	none
OCCN1CCN(c2cc(-c3ccc4ccccc4c3)nc3ccnn23)CC1	none (no result: KCNH2 WT inh, KCNH2 3.1 block)
Cn1c(N)c(C(=O)CSc2nnc(NC3CCCCC3)s2)c(=O)n(C)c1=O	none
OCCNC(=S)Nc1cc(Cl)cc(Cl)c1	none
O=C1C(=C(I)I)c2ccccc2-c2ccccc21	EPAC2 antag inconclusive, EPAC1 antagonist 25µM, EPAC2 agonist inconclusive
CN(CCOc1ccc(Cl)cc1)CC(=O)Nc1ccc(OC(F)F)cc1	KCNH2 3.1 block -85
Oc1ccc(Cl)cc1CNc1cnc2ccccc2c1	KCNH2 WT inh -224
CCn1c(COc2ccccc2)nnc1SCC(=O)NC1CCCCC1	KCNH2 WT inh -176, EPAC2 agonist inconclusive
COc1cc2c(c(OC)c1OC)-c1c(cc(OC)c(OC)c1OC)C[C@H](C)[C@H](C)C2	EPAC2 antag inconclusive, KCNH2 WT inh -74, KCNH2 3.1 block -174
O=C(CSc1ncccc1C(=O)O)NC1CCCCCCC1	KCNH2 3.1 block -79
COc1ccc(CCN(C)Cc2ccc(OC)c(OCc3ccccc3)c2)cc1OC	KCNH2 3.1 block inconclusive
O=C(c1ccc(-c2ccccc2)cc1)C1CCCN(Cc2ccncc2)C1 (stereo not given)	none
COc1ccc(Cc2nnc(NCCO)[nH]c2=O)cc1OC	KCNH2 WT inh -118
CC(C)CNS(=O)(=O)c1ccc(Br)cc1N1CCC[C@@H]1CO	none
O=C(O)c1cccc(N/N=C/c2cccc3ccccc23)c1	EPAC1 antagonist inconclusive, KCNH2 3.1 block -73
COc1cccc(C2c3[nH]c4ccccc4c3CCN2Cc2ncc[nH]2)c1 (stereo not given)	EPAC2 antag 50µM
COc1ccc(Cn2c(CCC(=O)O)nc3cccnc32)cc1	KCNH2 3.1 block -72.4
O=C(NCc1cccs1)c1csc(COCCO)n1	none (no result: KCNH2 WT inh, KCNH2 3.1 block)
COc1ccc2c(c1OC)CN(C)CCc1cc3c(cc1C(=O)C2)OCO3	KCNH2 3.1 block -83.5
Cc1ccc(-c2nc(CS(=O)(=O)CC(=O)NCCN3CCOCC3)c(C)o2)cc1	KCNH2 WT inh -187
O=C(NCc1ccccc1)C(C1CC1)n1c(-c2cccs2)nc2ccccc21 (stereo not given)	none (no result: KCNH2 WT inh, KCNH2 3.1 block)
COc1cccc(NC(=O)CN2C(=O)CSc3nc(C)cc(C)c32)c1	none
CCC(C)(C)C1CCc2c(sc(NC(=O)c3ccccc3C(=O)O)c2C#N)C1 (stereo not given)	EPAC1 antagonist 79µM
CCOC1=C2CN(S(=O)(=O)c3ccc(C)cc3)[C@H](c3ccccc3)C[C@H]2[C@H]2C(=O)N(c3ccccc3)C(=O)[C@H]2C1	none (no result: KCNH2 WT inh, KCNH2 3.1 block)
COC1=CC(=Cc2c(N)n3nc(CC(=O)N4CCCCC4)sc3nc2=O)C=C(OC)C1=O	KCNH2 WT inh -70
COc1ccc(CCN(C)Cc2ccc(OCc3ccccc3)c(OC)c2)cc1OC	KCNH2 3.1 block -79
O=C(Nc1ccnn1C1CCN(C/C=C/c2ccccc2)CC1)c1cccc(F)c1	KCNH2 WT inh -92, KCNH2 3.1 block -99
O=C(NC12CC3CC(CC(C3)C1)C2)c1ccc(S(=O)(=O)N2CCOCC2)cc1	KCNH2 3.1 block -109.3
COc1ccc(/C=C/CN2CCC(C(=O)NC(c3ccc(F)cc3)c3ccc4ccccc4n3)CC2)cc1 (stereo not given)	none (no result: KCNH2 WT inh, KCNH2 3.1 block)
Cc1cccc(C)c1NC(=O)C(c1ccncc1)N1CCN(CCN(C)C)CC1 (stereo not given)	none (no result: KCNH2 WT inh, KCNH2 3.1 block)
Cc1cccc(-c2cc(NCCc3cccnc3)n3nccc3n2)c1	none (no result: KCNH2 WT inh, KCNH2 3.1 block)
COc1ccc(/C=C(\NC(=O)c2ccc([N+](=O)[O-])cc2)C(=O)NCCCN2CCOCC2)cc1	KCNH2 3.1 block inconclusive
Cc1ccccc1C(=O)NC(CC(C)C)C(=O)NN1C(=O)c2ccccc2C1=O (stereo not given)	none
CCN(CCn1cccn1)C(=O)CCc1nnc(-c2ccccc2)o1	none
COCCNC(=O)C1(C)CCN(C(=O)c2ccc(C(F)(F)F)nc2C)C1 (stereo not given)	none (no result: KCNH2 WT inh, KCNH2 3.1 block)
O=C(Nc1ccc2c(c1)OCO2)C1Cc2c(-c3ccccc3Oc3ccccc3)ccnc2O1 (stereo not given)	none (no result: KCNH2 WT inh, KCNH2 3.1 block)
O=c1cc(-c2ccc(O)cc2)oc2c(O)c(O)c(O)c(O)c12	EPAC1 antagonist 6.31µM
Cc1cnc(CN2CCc3c([nH]c4ccccc34)C2C2CCCCC2)[nH]1 (stereo not given)	KCNH2 3.1 block -71.5
CCCN1CCc2c(sc(NC(=O)c3ccc(S(=O)(=O)N(C)c4ccccc4)cc3)c2C(N)=O)C1	EPAC2 agonist 112µM
CCN(CC)c1ccc2cc(-c3nc(-c4ccc(OC)cc4)cs3)c(=O)oc2c1	EPAC2 antag 5.6µM, KCNH2 WT inh -233, KCNH2 3.1 block -133
C#CCN1CCc2onc(-c3ccc(Br)cc3)c2C1=O	none (no result: KCNH2 WT inh, KCNH2 3.1 block)
O=C(C1CCCN(c2ncnc3c2nc2n3CCCCC2)C1)N1CCN(c2cccc(Cl)c2)CC1 (stereo not given)	KCNH2 3.1 block -139
CSc1ccc(CN2CCC2(C)C(=O)Nc2cccc(NS(C)(=O)=O)c2)cc1 (stereo not given)	none (no result: KCNH2 WT inh, KCNH2 3.1 block)
CCOC(=O)/C=C/[C@H]1CCc2cccc(Cl)c2O1	none
O=C(Nc1ccnn1C1CCN(C/C=C/c2ccccc2)CC1)c1ccccc1	EPAC2 antag inconclusive, KCNH2 WT inh -91, KCNH2 3.1 block -91

Screening results as filed in PubChem BioAssay.
